From PubChem BioAssay (NCATS) come the findings set out here.

Inconclusive results are not listed. Calls of active or inactive are those of the source. The call rests on the fitted dose curve; in most records, active means well fitted cell-killing curve with a large enough effect; inconclusive means small, poorly fitted or top-dose-only effect, or effect the other way; inactive means flat fitted curve, though single readings scatter.

The test in a line: MultiTox-Fluor Cytotoxicity Assay - LYMP1-002 - Live Cells (AID 955). To be noted: LYMP1-002 lymphoblastoid live-cell protease fluorescence viability; series mostly up to 46.1 µM. The text has this: NIH Chemical Genomics Center [NCGC]
NIH Molecular Libraries Screening Centers Network [MLSCN]
National Institutes of Environmental Health Sciences [NIEHS]
National Toxicology Program [NTP]
We have developed a 1536-well cell-based assay for quantitative high throughput screening (qHTS) against a number of cell lines to determine in vitro cytotoxicity of small molecules. This particular assay uses a human lymphoblastoid cell line (LYMP1-002) purchased from Coriell Institute.
NCGC Assay Protocol Summary:
The MultiTox-Fluor Cytotoxicity Assay (Promega) is a homogeneous method to simultaneously measure the relative number of live and dead cells in culture by detecting changes in cell membrane integrity. There are two fluorogenic peptide substrates in the assay reagent. Viable cells are determined when the cell-permeant substrate (GF-AFC) enters the cell and is cleaved by protease from live cells resulting in liberated fluorophore. This live-cell protease activity restricted to viable cells is proportional to cell number. The dead cells are determined by using fluorogenic cell-impermeant peptide substrate (bis-AAF-R110) which cleaved by dead cell proteases leaking from damaged cell membrane.
Using the MultiTox-Fluor Cytotoxicity Assay, the relative number of live cells was measured in the lymphoblastoid cell line with complete culture medium following compound treatment for 16 hours. The assay was performed in opaque black Kalypsys 1536-well plates. In the screen, tetraoctylammonium bromide was used as positive control. Library compounds were measured for their ability to cause acute toxicity in the cell line, as reflected by a decrease in live cell protease activity, in a concentration-dependent manner. […] AC50 values were determined from concentration-response data modeled with the standard Hill equation.
qHTS protocol for MultiTox-Fluor Cytotoxicity assay
[Step] [Parameter] [Value] [Description]
1. Reagent; 5 uL; 2500 lymphoblastoid cells/well
2. Time; 5 hr; 37 C incubation
4. Controls; 23 nL; Tetraoctylammonium bromide 6.4pM to 92 uM
5. Time; 16 hr; 37 C incubation
6. Reagent; 5 uL; MuliTox-Fluor Assay reagent
7. Time; 60 min; Room Temperature
8. Detection; live-cell fluorescence (Ex/Em=405/510); EnVision plate reader
Keywords: cell viability, cytotoxicity, lymphoblastoid cell line, fluorescence, NTPHTS, NTPHTS_NCGC, NIEHS, EPA, DSSTox, MLSMR, MLSCN, NIH Roadmap, qHTS, NCGC
Take `O=[N+]([O-])c1ccc(CCO)cc1`: the result was inactive.
Turning to `O=[N+]([O-])c1cc(C(F)(F)F)ccc1Cl`, the outcome was inactive.
As to `Cc1c(C(=O)O)cccc1[N+](=O)[O-]`, the molecule was called inactive.
Then `CC(=O)C1(C)CC2=C(CCCC2(C)C)CC1C` (stereo not given), with “inactive”; and `CNc1ccccc1`, with “inactive”.
As for `CC(C)(C)OCC1CO1` (stereo not given), the entry is “inactive”.
As for `O=C1OC(=O)c2c(Cl)c(Cl)c(Cl)c(Cl)c21`, the entry is “inactive”; as for `O=C(Cl)c1c(Cl)cccc1Cl`, “inactive”.
For the molecule `CC(=O)c1nccs1`, the molecule was called inactive.
As for `CCCC(C)CO` (stereo not given), the entry is “inactive”; as for `CCOc1ccccc1N`, “inactive”.
Then `COC(=O)c1ccccc1`, with “inactive”; and `CNc1ccc([N+](=O)[O-])cc1`, with “inactive”.
As for `Fc1ccccc1`, the entry is “inactive”.
For the molecule `Cc1ccc(C)cc1`, the result was inactive.
Take `Cc1ccc(S(=O)(=O)NC2CCCCC2)cc1`: the call was inactive.
Then `CCCCN(CCO)CCCC`, with “inactive”; and `CC(C)CCOC(=O)/C=C/c1ccccc1`, with “inactive”; and `CC(=O)Nc1ccc(C)cc1`, with “inactive”.
For `CCCOCC(C)OCC(C)O` (stereo not given), the molecule was classed as inactive.
As for `CN(C)c1cccc(O)c1`, the entry is “inactive”.
Take `CCCCCCCCC/C=C/CC1CC(=O)OC1=O` (stereo not given): the call was inactive.
On to `O=C1CCC(=O)O1`, for which the molecule was called inactive.
In the case of `N#CC1(O)CCCCC1`, the molecule was classed as inactive.
Then `Nc1cc([N+](=O)[O-])ccc1C(=O)O`, with “inactive”; and `C[C@@H]1CC2(OC[C@]3(C)O[C@H]23)O[C@H]2C[C@@]3(C)[C@@H]4CC[C@H]5C(C)(C)C(O[C@@H]6OC[C@@H](O)[C@H](O)[C@H]6O)CC[C@@]56C[C@@]46CC[C@]3(C)[C@@H]12` (stereo not given in full), with “inactive”; and `C=C(C)C(=O)OCC(C)C`, with “inactive”.
As for `Nc1ccc([N+](=O)[O-])c(N)c1`, the outcome was inactive.
Then `CC(=O)OC(C)C`, with “inactive”.
As for `C[C@@H]1O[C@@H](O[C@@H]2[C@@H](O)[C@H](OCCc3ccc(O)c(O)c3)O[C@H](CO[C@@H]3O[C@H](CO)[C@@H](O)[C@H](O)[C@H]3O)[C@H]2OC(=O)/C=C/c2ccc(O)c(O)c2)[C@H](O)[C@H](O)[C@H]1O`, the entry is “inactive”.
Then `Cc1cc(C)cc(N)c1`, with “inactive”.
Turning to `C1CCOC1`, the outcome was inactive.
Then `Nc1nc(CC(=O)O)cs1`, with “inactive”; and `O=[N+]([O-])c1cccc(C(F)(F)F)c1`, with “inactive”.
As for `CCCCOCCOCCSC#N`, the entry is “inactive”; as for `O=[N+]([O-])c1ccc(Cl)cc1Cl`, “inactive”.
As for `O=C(O)c1cc(Cl)cc(Cl)c1`, the entry is “inactive”; as for `O=[N+]([O-])c1c(Cl)cc(Cl)cc1Cl`, “inactive”.
For the molecule `CCC(C)(C)C(=O)O`, the result was inactive.
As for `S=C([S-])NCCNC(=S)[S-].[Zn+2]`, the entry is “inactive”.
